A selection: hits, their analogues and other compounds. The true share with any hit is near 18%.
PLK1 PBD inh: blocks phosphopeptide binding to human PLK1 polo-box domain; Plk1 PBD binding of FITC phosphopeptide, fluorescence polarization; Potency, µM, inactives show max response, negative = inhibition, usual class: inhibitors; actives 2.8% (n = 360,000); further: series mostly up to about 57 µM; nearly all actives have a fitted effect of over 65% in size
Target sequence (P53350 whole entry, looked up, the tested form may be a part): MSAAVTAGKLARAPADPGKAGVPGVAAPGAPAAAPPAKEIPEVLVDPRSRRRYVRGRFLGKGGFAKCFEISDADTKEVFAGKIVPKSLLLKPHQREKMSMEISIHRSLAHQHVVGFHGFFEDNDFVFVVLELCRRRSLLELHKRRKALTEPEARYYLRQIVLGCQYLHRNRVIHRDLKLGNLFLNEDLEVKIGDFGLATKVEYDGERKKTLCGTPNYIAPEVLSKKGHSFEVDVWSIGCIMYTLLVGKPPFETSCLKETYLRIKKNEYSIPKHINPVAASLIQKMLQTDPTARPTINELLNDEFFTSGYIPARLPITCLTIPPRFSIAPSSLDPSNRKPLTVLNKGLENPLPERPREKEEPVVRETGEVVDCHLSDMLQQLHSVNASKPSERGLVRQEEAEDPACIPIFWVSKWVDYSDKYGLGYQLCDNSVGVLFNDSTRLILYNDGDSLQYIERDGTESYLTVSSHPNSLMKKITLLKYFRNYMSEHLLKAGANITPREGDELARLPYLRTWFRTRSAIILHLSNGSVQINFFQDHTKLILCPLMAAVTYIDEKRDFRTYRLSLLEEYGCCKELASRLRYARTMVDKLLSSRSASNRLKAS
TDP1 cell CPT: DT40-hTDP1 cell growth loss with CPT; chicken DT40 Tdp1-/-;hTDP1 cells + 20 nM CPT, ATP luminescence, 48 h; Potency, µM (doses to about 46.2 µM), inactives show at the highest dose activity change, negative = growth inhibition, usual class: inhibitors; actives 12% (n = 420,000); further: nearly all actives have a fitted effect of over 55% in size
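Cell growth measured by CellTiter-Glo luminescence after a minimum 48 h, 37 C compound exposure with 20 nM CPT in Tdp1-knockout DT40 cells stably expressing hTDP1, seeded 400/well; qHTS titration format.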
TDP1 block: inhibitors of human tyrosyl-DNA phosphodiesterase TDP1; Q9NUW8; actives 0.28% (n = 350,000); Potency, µM (doses to about 130 µM), inactives show top-dose activity change, negative = inhibition, hits mostly inhibitors; recombinant TDP1, AlphaScreen DNA substrate cleavage; further: nearly all actives have a fitted effect of over 40% in size
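Compounds were preincubated with Tdp1 (1 nM final) for 15 min at room temperature before substrate (15 nM final) started a 5 min reaction; beads (10 ug/ml final) were then added for 10 min before AlphaScreen detection.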
DT40 TDP1 no CPT: qHTS for Inhibitors of human tyrosyl-DNA phosphodiesterase 1 (TDP1): qHTS in cells in absence of CPT; AID 686978, 2013; DT40 Tdp1-/- hTDP1 cells, no CPT, ATP luminescence, 48 h; Potency, µM (titrated, usually from 46.2 µM), inactives show at the highest dose activity change, negative = growth inhibition, actives largely listed as inhibitors; actives 15% (n = 420,000); further: nearly all actives have a fitted effect of over 55% in size
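DT40 Tdp1-/-;hTDP1 cells, no CPT (DMSO vehicle only), 400 cells/well; compounds pin-transferred; ≥48 hr, 37 °C; CellTiter-Glo 30 min RT dark, luminescence read.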
VDR inhibitor: inhibitors of human vitamin D receptor. P11473. VDR-SRC2-3 peptide fluorescence polarization, 2 h. Potency, µM, for inactives: max response, negative = inhibition, actives largely listed as inhibitors. actives 0.93% (n = 400,000). AID 504847
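Fluorescence polarization assay of small-molecule disruption of VDR binding to coregulator peptide SRC2-3. Compounds and controls pin-transferred, then read after 2 h incubation at ambient room temperature.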
KAT2A inh: inhibitors of human GCN5L2 histone acetyltransferase; GCN5L2 HAT assay, ThioGlo1 CoA-SH fluorescence; Potency, µM (series often up to 58.9 µM), for inactives: at the top dose activity change, negative = inhibition, most hits filed as inhibitors; actives 0.21% (n = 390,000); Q92830
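Fluorescence readout, Ex340nm/Em540nm: ThioGlo1 (50uM final) reacts with free CoA thiol released as 20nM GCN5L2 acetylates H3(1-25) peptide (75uM) using acetyl-CoA (70uM). Compound and enzyme sat 15 min beforehand; 20 min room-temperature reaction.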
* marks the source's active call; other numbers are inactive results; ? = inconclusive; / = no result given; ! = a repeat was not active; [ ] = dose if it differs, or a comment. The call rests on the fitted dose curve; in most records, active means well fitted curve in the direction sought with a large enough effect; inconclusive means small, poorly fitted or top-dose-only effect, or another doubt; inactive means no such curve, though single readings can be large; an effect the other way counts as inactive or inconclusive. On the % scale 0 is the no-effect control and ±100 the full control effect; potency means the concentration at half of the fitted maximal effect.

SMILES	PLK1 PBD inh	TDP1 cell CPT	TDP1 block	DT40 TDP1 no CPT	VDR inhibitor	KAT2A inh
CN(C)CCNC(=O)c1nn(C)c2c1CCc1ccccc1-2	0%	4%	/	?	11%	-2%
CC(C)c1ccc(C(=O)C[N+]2(C)CCOCC2)cc1	/	-10%	/	-18%	/	/
Cc1nn(C)cc1S(=O)(=O)Nc1ccc(F)c(F)c1	-4%	1%	4%	2%	24%	?
CSCCC(NC(=O)c1ccc(Cl)c([N+](=O)[O-])c1)C(=O)N1CCN(C/C=C/c2ccccc2)CC1 (stereo not given)	2%	18µM*	-2%[0.505 µM]	?	-1%	-4%
NC1=NC(=O)C2(COC(c3cccnc3)OC2)S1 (stereo not given)	34µM*	-5%	0%	-18%	?	2%
C#C[C@]1(O)CC[C@@H]2[C@H]3CCC4=Cc5oncc5C[C@]4(C)[C@@H]3CC[C@@]21C	/	/	14%[21 µM]	/	-18%	2%[21.4 µM]
O=C(C1CCC(Cn2c(=O)c3sccc3n(Cc3cccc(F)c3)c2=O)CC1)N1CCCCC1 (stereo not given)	/	?	8%	5.8µM*	-8%	2%
Cc1csc(NCC(=O)c2c(C)[nH]c3ccccc23)n1	/	7%	/	12%	/	/
COc1ccc(C(=O)Nc2ccc(N3CCN(C(=O)c4ccccc4C)CC3)cc2)cc1	0%	8.2µM*	-8%	8.2µM*	12%	-6%
CCOC(=O)N1C(COCc2ccccc2)C=CCS1(=O)=O (stereo not given)	/	/	5%	/	-14%	/
CCN(Cc1ccccc1)Cc1c(O)ccc2c(=O)c(-c3ccccc3)c(C(F)(F)F)oc12	/	?	/	?	20%	4%
COc1cc(C(=O)NCc2nnc(SCC(=O)Nc3cccc(C(F)(F)F)c3)o2)cc(OC)c1OC	-14%	0%	1%	7%	-10%	?
CC(C)(C)n1cnnc1Sc1ncccc1[N+](=O)[O-]	4%	3%	3%	-1%	-1%	1%
O=C(CSc1nc(-c2ccc(F)cc2)nc2c1Cc1ccccc1O2)Nc1cccc(C(=O)O)c1	11µM*	?	4µM*	-17%	4%	13µM*
Cc1cc2nc(-c3cccc(NC(=O)c4ccc(Br)o4)c3C)oc2cc1C	-8%	?	-8%	23µM*	6%	0%
Cc1nn(Cc2cccc(C(=O)O)c2)c(C)c1[N+](=O)[O-]	2%	-7%	/	17%	-7%	-1%
CCN(CC(=O)NCc1ccc(Cl)cc1)C(=O)COc1ccc(Cl)cc1Br	-9%	-24%	/	-21%	-2%	-12%
CCc1cc(Cl)c(OC)c(C(=O)NC[C@@H]2CCCN2CC)c1O	-13%	?	4%	26µM*	-18%	8%
Fc1ccc(Nc2nc(SCc3ccc(Cl)cc3)nc3ccccc23)cc1	/	?	-10%	-102%	-11%	-7%
COc1ccc(-c2nc(C)c(CCNC(=O)C(=O)Nc3ccccc3OC)s2)cc1	/	/	-3%	/	-15%	3%
CCCCN1C[C@H](c2ccccc2)[C@@H](CC(=O)NC)C1=O	-9%	-6%	/	-19%	/	/
NC(=O)c1nsc(C(=O)N(c2ccccc2)C(C(=O)NCC2CCCO2)c2cccs2)c1N (stereo not given)	-19%	23µM*	-3%	15µM*	-14%	-5%
Cc1noc(C)c1COC(=O)c1ccc(F)c(S(=O)(=O)N2CCCCC2)c1	-11%	?	-1%	?	-7%	2%
CC(C)Cc1nc2oc3c(NCCCN4CCOCC4)ncnc3c2c2c1CCC2	4%	16µM*	1%	?	-4%	-4%
CCN(CC)c1ccc(C(=O)O)cc1	-7%	11%	3%	-19%	-16%	0%
SMILES	PLK1 PBD inh	TDP1 cell CPT	TDP1 block	DT40 TDP1 no CPT	VDR inhibitor	KAT2A inh
COC(=O)[C@]12CCCCC=C1N(CCC1=CCCCC1)C(=O)[C@H](CC(=O)N1CCN(C(=O)C3CC3)CC1)C2	-1%	?	/	16µM*	/	/
Cc1ccc(C(=O)CSc2nnc(-c3cccs3)n2C)o1	-18%	-29%	-5%	-4%	-28%	-5%
Cc1ccc2nc(-c3ccccc3)c(CN3CCSCC3)n2c1	-14%	?	6%	?	-17%	-13%
CC(CNC(=O)c1ccc2nc(Cc3ccccc3)oc2c1)c1ccccc1 (stereo not given)	/	?	5%	16µM*	3%	-7%
COC(=O)COc1cccc2c(=O)n(CC(=O)N3CCCCC3)ccc12	5%	5%	/	-6%	-18%	16%
NCCNc1ccc([N+](=O)[O-])c(Sc2nc3ccccc3[nH]2)c1	-2%	?	3%	16µM*	6%	-7%
CCN(C[C@H]1N[C@@](Cc2ccccc2)(C(=O)OC)[C@H]2C(=O)N(C)C(=O)[C@@H]12)S(=O)(=O)c1ccc(OC)cc1	-12%	15µM*	1%	15µM*	-7%	-1%
CC[C@]1(c2cccc(C)c2)C(=O)N(C(=O)OC)N1C(=O)OC	12µM*	5.2µM*	/	13µM*	?	4%
O=C(Nc1ccc(OC(F)(F)F)cc1)C1CCN(S(=O)(=O)c2ccc3[nH]c(=O)ccc3c2)CC1	/	-8%	2%	?	-10%	-3%
COCCCNC(=S)N/N=C/c1ccccc1O	-13%	2.6µM*	9%	0.58µM*	-8%	-6%
CCOc1ccccc1CNC(=O)Cn1c(-c2ccccc2)cc(C(C)=O)c1C	/	13µM*	4%	?	10%	-7%
CCOc1cc(C(=O)Nc2ccc3oc(-c4ccc(F)cc4Cl)nc3c2)cc(OCC)c1OCC	/	?	-9%[12.3 µM]	?	-19%	3%
N#CCCn1c(SCC(=O)c2c[nH]c3ccccc23)nc2ccccc21	?	23µM*	2%	18µM*	-5%	-10%
O=C(CCC(=O)Nc1ccc(Br)cc1)N/N=C/c1ccccc1O	-2%	?	/	6.5µM*	1%	1%
COc1ccccc1N1CCN(S(=O)(=O)c2c(C(=O)N3CCOCC3)c(C)n(C)c2C)CC1	3.4µM*	?	4%	?	?	-1%
Cc1cccc(-n2c(-c3ccncc3)n[nH]c2=S)c1C	-3%	1%	18µM*	1%	?	-11%
CC1=CC(C2CC(=O)N(c3ccc(C)cc3)C2=O)CC2C(=O)N(c3ccc(C)cc3)C(=O)C12 (stereo not given)	-5%	12%	-5%	?	8%	?
CCc1ccccc1NC(=O)CCC(=O)N1CCN(C(C)=O)CC1	-5%	-3%	/	6%	/	/
